Source: PubChem BioAssay (NCATS)
Inconclusive results are not listed. Active and inactive are the calls of the source. The call rests on the fitted dose curve; in most records, active means well fitted cell-killing curve with a large enough effect; inconclusive means small, poorly fitted or top-dose-only effect, or effect the other way; inactive means flat fitted curve, though single readings scatter.

What was measured:
Test in all cases: Primary qHTS to identify gynecologic anti-cancer compounds using libraries of approved drugs and bioactive compounds (AID 1345084); further: nearly all actives have a fitted effect of over 55% in size
C33A = conditions: Gynecologic cancer cell panel viability, ATPlite luminescence, 48 h; series mostly up to 57.5 µM
Summary of the method: (§1)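 Five-point cytotoxicity, 48 h drug exposure at 37 C, 5% CO2, on cells seeded 16 h beforehand. ATP content read by ATPlite luminescence.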

CAOV3 = conditions: Gynecologic cancer cell panel viability, ATPlite luminescence, 48 h; series mostly up to 57.5 µM
Summary of the method: as §1

CASKI = conditions: Gynecologic cancer cell panel viability, ATPlite luminescence, 48 h; series mostly up to 57.5 µM
Summary of the method: as §1

Es-2 = conditions: Gynecologic cancer cell panel viability, ATPlite luminescence, 48 h; series mostly up to 57.5 µM
Summary of the method: as §1

HeLa = conditions: Gynecologic cancer cell panel viability, ATPlite luminescence, 48 h; series mostly up to 57.5 µM
Summary of the method: as §1

Hek293T = conditions: Gynecologic cancer cell panel viability, ATPlite luminescence, 48 h, control line for the selectivity index; series mostly up to 57.5 µM
Summary of the method: as §1
On the % scale 0 is the no-effect control and ±100 the full control effect.

CC1OC(O[C@H]2CC[C@@]3(C)C(CC[C@]4(C)C3CC=C3C5CC(C)(C)CC[C@]5(C(=O)OC5OC(CO)C(OC6OC(COC7OCC(O)C(O)C7O)C(O)C(O)C6O)C(O)C5O)CC[C@]34C)C2(C)C)C(O)C(O)C1OC1OCC(OC2OCC(O)C(O)C2O)C(O)C1O (stereo not given in full)
inactive: activity change, negative = cytotoxicity (C33A) 24.4% [at 6.55 µM] | activity change, negative = cytotoxicity (CAOV3) 3.53% [at 6.55 µM] | activity change, negative = cytotoxicity (CASKI) -2% [at 6.55 µM] | activity change, negative = cytotoxicity (Es-2) 0.974% [at 6.55 µM] | activity change, negative = cytotoxicity (HeLa) -5.59% [at 6.55 µM] | activity change, negative = cytotoxicity (Hek293T) 2.21% [at 6.55 µM]

CCC(C)C(=O)O[C@H]1CCC=C2C=C[C@H](C)[C@H](CC[C@@H](O)C[C@@H](O)CC(=O)O)[C@H]21 (stereo not given in full)
inactive: Potency (C33A) | Potency (CAOV3) | Potency (CASKI) | Potency (Es-2) | Potency (HeLa) | Potency (Hek293T)

C=C[C@H]1[C@H](O[C@@H]2O[C@H](CO)[C@@H](O)[C@H](O)[C@H]2O)OC=C(C(=O)OC)[C@H]1CC(=O)O
inactive: Potency (C33A) | Potency (CAOV3) | Potency (CASKI) | Potency (Es-2) | Potency (HeLa) | Potency (Hek293T)

O=C(O)/C=C/c1ccc(O)c(O[C@@H]2O[C@H](CO)[C@@H](O)[C@H](O)[C@H]2O)c1
inactive: Potency (C33A) | Potency (CAOV3) | Potency (CASKI) | Potency (Es-2) | Potency (HeLa) | Potency (Hek293T)

O=C1CSc2ccccc2N1Cc1cccc(C(F)(F)F)c1
inactive: Potency (C33A) | Potency (CAOV3) | Potency (CASKI) | Potency (Es-2) | Potency (HeLa) | Potency (Hek293T)

COC(=O)CC(O)C1OC(c2ccccc2)C(O)C1O (stereo not given)
inactive: Potency (C33A) | Potency (CAOV3) | Potency (CASKI) | Potency (Es-2) | Potency (HeLa) | Potency (Hek293T)

CC1=CC(=O)C2C(C)(C)CCC[C@]2(C)[C@H]1CO (stereo not given in full)
inactive: Potency (C33A) | Potency (CAOV3) | Potency (CASKI) | Potency (Es-2) | Potency (HeLa) | Potency (Hek293T)

OC[C@H]1O[C@@H](Oc2ccccc2)[C@H](O)[C@@H](O)[C@@H]1O
inactive: Potency (C33A) | Potency (CAOV3) | Potency (CASKI) | Potency (Es-2) | Potency (HeLa) | Potency (Hek293T)

CC1(C)CC[C@]2(C(=O)O[C@@H]3O[C@H](CO[C@@H]4O[C@H](CO)[C@@H](O)[C@H](O)[C@H]4O[C@@H]4O[C@H](CO)[C@H](O)[C@H](O)[C@H]4O)[C@@H](O)[C@H](O[C@@H]4O[C@H](CO)[C@@H](O)[C@H](O)[C@H]4O)[C@H]3O)CC[C@]3(C)C(=CCC4[C@@]5(C)CC[C@H](O[C@@H]6OC[C@@H](O)[C@H](O)[C@H]6O)[C@@](C)(C(=O)O)C5CC[C@]43C)[C@@H]2C1 (stereo not given in full)
inactive: activity change, negative = cytotoxicity (C33A) -13.6% [at 6.55 µM] | activity change, negative = cytotoxicity (CAOV3) 6.72% [at 6.55 µM] | activity change, negative = cytotoxicity (CASKI) -6.95% [at 6.55 µM] | activity change, negative = cytotoxicity (Es-2) 3.44% [at 6.55 µM] | activity change, negative = cytotoxicity (HeLa) 0.826% [at 6.55 µM] | activity change, negative = cytotoxicity (Hek293T) 8.22% [at 6.55 µM]

C[C@@H]1C[C@@H]([C@@H](O)C(C)(C)O)O[C@H]2C[C@@]3(C)C(=C12)C[C@H](O)[C@H]1[C@@]2(C)CCC(=O)C(C)(C)C2CC[C@@]13C (stereo not given in full)
inactive: Potency (C33A) | Potency (CAOV3) | Potency (CASKI) | Potency (Es-2) | Potency (HeLa) | Potency (Hek293T)

N#Cc1ccc2[nH]cc(CCCCN3CCN(c4ccc5oc(C(N)=O)cc5c4)CC3)c2c1
inactive: Potency (C33A) | Potency (CAOV3) | Potency (CASKI) | Potency (Es-2) | Potency (HeLa) | Potency (Hek293T)

C=C1[C@H](OC(C)=O)[C@H]2[C@@H](OC(C)=O)[C@](C)(OC(C)=O)C[C@]2(OC(C)=O)C(=O)[C@H](C)/C=C/C(C)(C)C(=O)[C@H](OC(=O)C(C)CC)[C@H]1OC(C)=O (stereo not given in full)
inactive: Potency (C33A) | Potency (CAOV3) | Potency (CASKI) | Potency (Es-2) | Potency (HeLa) | Potency (Hek293T)

CC1=CCC(C(C)(C)O[C@@H]2O[C@H](CO[C@@H]3O[C@@H](C)[C@H](O)[C@@H](O)[C@H]3O)[C@@H](O)[C@H](O)[C@H]2O)CC1 (stereo not given in full)
inactive: Potency (C33A) | Potency (CAOV3) | Potency (CASKI) | Potency (Es-2) | Potency (HeLa) | Potency (Hek293T)

OCC1OC(Oc2cc(O)cc(/C=C/c3ccc(O)cc3)c2)C(O)C(O)C1O (stereo not given)
inactive: Potency (C33A) | Potency (CAOV3) | Potency (CASKI) | Potency (Es-2) | Potency (HeLa) | Potency (Hek293T)

O=C(OC[C@H]1O[C@H](O[C@]2(CO)O[C@H](CO)[C@@H](O)[C@@H]2O)[C@H](O)[C@@H](O)[C@@H]1O)c1ccccc1
inactive: Potency (C33A) | Potency (CAOV3) | Potency (CASKI) | Potency (Es-2) | Potency (HeLa) | Potency (Hek293T)

CC(c1ncncc1F)C(O)(Cn1cncn1)c1ccc(F)cc1F (stereo not given)
inactive: Potency (C33A) | Potency (CAOV3) | Potency (CASKI) | Potency (Es-2) | Potency (HeLa) | Potency (Hek293T)

C=C1CC[C@H]2[C@@](C)(CCC(O)[C@@]2(C)CO)[C@@H]1CCC1=CCOC1=O (stereo not given in full)
inactive: Potency (C33A) | Potency (CAOV3) | Potency (CASKI) | Potency (Es-2) | Potency (HeLa) | Potency (Hek293T)

C[C@@H]1O[C@@H](O[C@H]2[C@@H]3C=CO[C@@H](O[C@@H]4O[C@H](CO)[C@@H](O)[C@H](O)[C@H]4O)[C@@H]3[C@@]3(CO)O[C@@H]23)[C@H](OC(=O)/C=C/c2ccc(O)c(O)c2)[C@H](O)[C@H]1O
inactive: Potency (C33A) | Potency (CAOV3) | Potency (CASKI) | Potency (Es-2) | Potency (HeLa) | Potency (Hek293T)

Cc1ccc(F)cc1C(=O)Nc1ccc(C(=O)N2Cc3cccn3Cc3ccccc32)c(Cl)c1
inactive: Potency (C33A) | Potency (CAOV3) | Potency (CASKI) | Potency (Es-2) | Potency (HeLa) | Potency (Hek293T)

CC(C)=CCCC1(C)C=Cc2c(c(C)cc3c2[nH]c2ccccc23)O1 (stereo not given)
inactive: Potency (C33A) | Potency (CAOV3) | Potency (CASKI) | Potency (Es-2) | Potency (HeLa) | Potency (Hek293T)
